Assay outcomes as filed in PubChem.
Compounds with a hit are over-represented: about 2.3% of the library has one in this group of screens.
m5-HT2A agonist = agonists of mouse serotonin 5-HT2A receptor (HTR2A); CHO-K1 mHTR2A beta-arrestin complementation, luminescence; percent of 30 µM serotonin response; activation, % at 7.6 µM; 360,000 compounds, 0.66% hits; AID 624169;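 active = activation above a run cutoff, the mean activation of all tested compounds plus 3 SD, cut at about 14% in these data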
Target sequence (P35363 whole entry, looked up): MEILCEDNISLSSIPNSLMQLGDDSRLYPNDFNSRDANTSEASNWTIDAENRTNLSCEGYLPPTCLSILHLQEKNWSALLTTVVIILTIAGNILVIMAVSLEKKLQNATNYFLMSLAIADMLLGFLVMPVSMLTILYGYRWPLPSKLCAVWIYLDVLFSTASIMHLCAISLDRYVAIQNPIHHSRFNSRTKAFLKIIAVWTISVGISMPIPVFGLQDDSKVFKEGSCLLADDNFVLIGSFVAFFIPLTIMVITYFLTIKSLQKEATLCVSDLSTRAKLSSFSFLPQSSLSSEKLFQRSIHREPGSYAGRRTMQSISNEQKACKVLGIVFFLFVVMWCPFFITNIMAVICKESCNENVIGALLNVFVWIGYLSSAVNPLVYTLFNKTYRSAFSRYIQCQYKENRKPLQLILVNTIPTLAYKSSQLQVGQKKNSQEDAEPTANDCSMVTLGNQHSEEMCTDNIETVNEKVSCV
NTR1 agonist = agonists of human neurotensin receptor NTR1; P30989; NTR1-U2OS beta-arrestin-GFP spot imaging, agonist mode; activation, % at 20 µM; 330,000 compounds, 0.17% hits; AID 493036;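 active = activation at or above 40% of the spot to cytoplasm intensity ratio, with at least 20 cells analyzed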
Exocytosis inh = blocks lytic granule exocytosis. TALL-104 LAMP-1 surface exposure, flow cytometry; cells stimulated with thapsigargin and PMA. inhibition, % at 10 µM. 360,000 compounds, 0.66% hits. AID 651702;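 active = inhibition above about 55%, limit read from the data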
ABHD5 PLIN5 PPI = ABHD5-PLIN5 protein interaction inhibition. Q00G26+Q8WTS1. Split G. princeps luciferase complementation, luminescence, 4 h. inhibition, % at 4 µM. 360,000 compounds, 0.78% hits. AID 602281;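 active = inhibition above the mean inhibition across every tested compound plus 3 SD, cut at about 22% in these data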
Beta2AR agonist = human beta-2 adrenergic receptor agonism by FAP; response, % (test concentration not listed); 340,000 compounds, 0.43% hits; Am2.2-beta2AR cells, FAP receptor internalization, flow cytometry;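 active = response above a set limit, near 3 SD of response in nonfluorescent compounds, cut at about 42% in these data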
Beta2AR ag CP1 = activates human beta-2 adrenergic receptor. shares compounds with Beta2AR agonist. Am2.2-beta2AR cells, FAP surface receptor, flow cytometry; active compounds read low. percent response (surface receptor), % at 10 µM. 1,100 compounds, 25% hits. AID 540358;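 active = surface receptor percent response at or below 58%, roughly 3 SD from nonfluorescent compounds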
B2AR FAP counter = fluorescence artifact in beta-2AR agonist FAP counterscreen; shares compounds with Beta2AR agonist; Am2.2 cells, FAP fluorogen flow cytometry; active compounds read low; calls only at 10 µM; 1,100 tested, under 10 active; AID 588765;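 active = percent response below a set limit in fluorescence channel 1 and below 50% in channel 8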
A number is an active result; n = inactive; x = no result given.

SMILES	m5-HT2A agonist	NTR1 agonist	Exocytosis inh	ABHD5 PLIN5 PPI	Beta2AR agonist	Beta2AR ag CP1	B2AR FAP counter
CCCc1nc2oc3c(NCC(C)O)ncnc3c2c2c1CCCC2 (stereo not drawn)	n	n	n	n	n	n	n
O=C(COc1ccccc1)Nc1ccc(S(=O)(=O)N2CCCCCC2)cc1	n	n	n	n	n	x	x
Cc1cccc(OCCCC(=O)N2CCCc3ccccc32)c1C	n	n	n	n	n	x	x
CCN(CC)c1ccc(-c2nn3c(-c4ccccc4OC)nnc3s2)cc1	n	n	80	n	42	n	n
CCOC(=O)C1CCN(C(=O)COC(=O)c2ccccc2C(=O)c2ccc(Cl)cc2)CC1	n	n	n	n	n	n	n
Cc1c(Br)c([N+](=O)[O-])nn1CCCC(=O)Nc1sc2c(c1C#N)CCC2	n	n	n	n	59	n	n
CCOC(=O)C1CCN(S(=O)(=O)c2cc(C(=O)OC)n(C)c2)CC1	n	n	n	n	n	x	x
O=C(OCc1cccc(C(F)(F)F)c1)c1cc(S(=O)(=O)N2CCOCC2)ccc1F	n	n	n	n	56.5	n	n
CCOP(=O)(OCC)C(Nc1ccc(C(=O)O)cc1)c1ccccc1 (stereo not drawn)	n	n	n	n	n	x	x
CCN(CC)c1nc(SCCOC(=O)Nc2ccccc2)nc(N(CC)CC)n1	n	n	n	n	44	n	n
CN1CCN(C2=Nc3cc(F)ccc3Cc3ccccc32)CC1	x	n	x	x	x	x	x
O=C(OCc1nnc(-c2ccccc2)o1)c1ccc(CO)cc1	n	n	n	n	n	n	n
Cn1c(=O)c2c(nc(N3CCN(Cc4ccccc4)CC3)n2CCCc2ccccc2)n(C)c1=O	n	n	n	n	n	x	x
CCN(CC)CCn1c2c(c(SCC(=O)Nc3ccc(C(C)C)cc3)nc1=O)CCCC2	n	n	n	n	n	x	x
COc1ccc(-c2nn(-c3ccccc3)cc2C(=O)Nc2nccs2)cc1	n	n	n	n	43	n	n
COc1ccccc1N1CCN(C2=CC(=O)CCC2)CC1	n	n	n	n	n	x	x
COc1cccc(C=Nc2cc(C)cc(C)c2)c1O	n	n	n	n	n	x	x
CCC(=O)N1CCCC(C)(C(=O)Nc2ccc(OC(F)F)cc2)C1 (stereo not drawn)	n	x	n	n	x	x	x
Cc1cc(S(=O)(=O)N2CCOCC2)ccc1OCC(=O)Nc1ccccc1F	n	n	n	n	n	n	n
O=C(CSc1nc2ccccc2c(=O)n1-c1ccc(F)cc1F)c1c[nH]c2ccccc12	n	n	n	n	45	n	n
O=C(c1cc2c(ccc3ccccc32)o1)N1CCN(c2ncc(C(F)(F)F)cc2Cl)CC1	n	n	n	n	98	13	n
COc1ccc(S(=O)(=O)N2CCCCCC2)cc1C(=O)N(C)Cc1ccc(OC)c(OC)c1OC	n	n	n	n	51	n	n
Cc1cc(S(=O)(=O)Nc2ccc(C(=O)NCCCN3CCCC3=O)cc2)ccc1F	n	n	n	n	n	x	x
COc1ccc(C(=O)NCC(=O)OCC(=O)Nc2cc(OC)ccc2OC)cc1	n	n	n	n	64	n	n
Cc1nc2oc3c(=O)[nH]cnc3c2c2c1COC(C)(C)C2	n	n	n	n	n	n	n
SMILES	m5-HT2A agonist	NTR1 agonist	Exocytosis inh	ABHD5 PLIN5 PPI	Beta2AR agonist	Beta2AR ag CP1	B2AR FAP counter
CCCCN(CCCC)c1nc2ccccc2nc1NS(=O)(=O)c1ccc(NC(C)=O)cc1	n	n	n	n	118.7	27.6	n
O=C1c2ccccc2C(=O)N1c1nccs1	n	x	n	n	n	x	x
COc1ccc(Cl)cc1C(=O)N1CCN(c2ccccn2)CC1	n	n	n	n	51.6	n	n
CCOC(=O)C1=CCN(S(=O)(=O)c2ccccc2Cl)C1c1cccc(C)c1 (stereo not drawn)	n	x	n	n	x	x	x
COc1ccc(-c2cc3ccccc3oc2=O)cc1	n	n	n	n	n	x	x
O=C(NCCCN1CCN(CCCNC(=O)c2ccc(F)cc2)CC1)c1ccc(F)cc1	n	n	n	n	n	n	n
Cc1ccc(SCC(=O)Nc2ccc(-c3nc4ccccc4[nH]3)cc2)cc1	n	n	n	n	106.9	16.5	n
Cc1ccccc1OCc1nc(-c2ccc(NC(=O)c3ccco3)cc2)no1	n	n	n	n	n	n	n
CN(c1cccc2cccnc12)S(=O)(=O)c1ccccc1	n	n	n	n	n	n	n
CCOc1ccc2[nH]c(=O)c(CN(Cc3ccco3)Cc3nnnn3Cc3ccccc3)cc2c1	n	n	n	n	n	x	x
CCN(CC)S(=O)(=O)c1cccc(-n2c(O)c(C=Nc3ccccc3C(=O)O)c3ccccc3c2=O)c1	n	n	n	n	47	n	n
Cc1ccc(NC(=O)C2CCC(=O)N2C(=O)OCc2ccccc2)cc1 (stereo not drawn)	n	n	n	n	n	x	x
COc1ccccc1-c1cnc(C(O)c2cc(C)ccc2C)[nH]1 (stereo not drawn)	n	x	n	n	x	x	x
Clc1ccccc1C1=CC(c2ccco2)n2ncnc2N1 (stereo not drawn)	n	n	n	n	n	x	x
CC(C)Nc1nnc(SC(C)C(=O)Nc2ccc(Cl)cn2)s1 (stereo not drawn)	n	n	n	n	n	x	x
O=C(c1ccc(Cl)nc1)c1cccs1	x	n	x	x	x	x	x
O[C@@H](CNC[C@H](O)c1ccccc1)c1ccccc1	n	n	n	n	n	n	n
NS(=O)(=O)c1ccc(NC(=O)C2C3C=CC(C3)C2C(=O)O)cc1 (stereo not drawn)	n	n	n	n	n	x	x
CC(=O)c1cccc(NC(=O)COC(=O)c2ccc(S(C)(=O)=O)c([N+](=O)[O-])c2)c1	n	n	n	n	68	n	n
S=C(Nc1ccccc1)Nc1nccs1	n	n	n	n	n	n	n
CCOC(=O)c1ccc(NC(=O)COc2ccc(S(=O)(=O)N3CCCC3)cc2)cc1	n	n	n	n	97.8	20.8	n
Cc1ccccc1NC(=O)COc1ccc(S(=O)(=O)N2CCCC2)cc1C	n	n	n	n	n	n	n
CCc1nc2c(OCc3ccc(F)c(F)c3)cccn2c1N(C)C(=O)c1ccc(OC)cc1	n	x	n	n	x	x	x
NC(=O)CC(NC(=O)c1ccc(Br)cc1)c1ccc(N2CCN(c3ccccn3)CC2)c([N+](=O)[O-])c1 (stereo not drawn)	n	n	65	n	98	14	n
Cc1cccc(C)c1OCCNC(=O)CCC(=O)c1ccccc1	n	n	n	n	n	x	x
